# Compound activity from PubChem BioAssay.
# GRK2 aptamer HTS: inhibitors of human GRK2 displacing RNA aptamer. bead flow cytometry, FAM-aptamer displacement from GRK2. inhibition of aptamer binding, % at 10 µM. P25098. AID 488847. 330,000 tested, 0.59% active;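 active means inhibition of aptamer binding above 40%, roughly 3 SD of noise, on plates passing a quality check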;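 further: median bead fluorescence of bound FAM aptamer so fluorescent compounds give negative values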
# Exocytosis inh: lytic granule exocytosis inhibition | inhibition, % at 10 µM | AID 651702 | TALL-104 LAMP-1 surface exposure, flow cytometry; cells stimulated with thapsigargin and PMA | 360,000 tested, 0.66% active;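 active means inhibition above about 55%, limit read from the data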
# NadD block: blocks S. aureus nicotinate mononucleotide adenylyltransferase; purified NadD enzyme, colorimetric absorbance read-out; inhibition, % at 20 µM; 360,000 tested, 0.78% active; AID 602399; in the data active means inhibition above about 26%
# PP1 counter: PP1-alpha (human) inhibition in PP5 counter-screen. 320,000 tested, 0.9% active. P62136. purified PP1alpha, OMFP fluorescence. AID 2235. inhibition, % at 6.7 µM;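 active means inhibition above the mean inhibition of all tested compounds plus 3 SD, computed separately for each screening campaign, cut at about 15% in these data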
# B2AR ag: activates human beta-2 adrenergic receptor causing internalization | AID 504454 | P07550 | 340,000 tested, 0.43% active | response, % (test concentration not listed) | Am2.2-beta2AR cells, FAP receptor internalization, flow cytometry;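 active means response above a set limit, near 3 SD of response in nonfluorescent compounds, cut at about 42% in these data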
# Target sequence (P07550 whole entry, looked up): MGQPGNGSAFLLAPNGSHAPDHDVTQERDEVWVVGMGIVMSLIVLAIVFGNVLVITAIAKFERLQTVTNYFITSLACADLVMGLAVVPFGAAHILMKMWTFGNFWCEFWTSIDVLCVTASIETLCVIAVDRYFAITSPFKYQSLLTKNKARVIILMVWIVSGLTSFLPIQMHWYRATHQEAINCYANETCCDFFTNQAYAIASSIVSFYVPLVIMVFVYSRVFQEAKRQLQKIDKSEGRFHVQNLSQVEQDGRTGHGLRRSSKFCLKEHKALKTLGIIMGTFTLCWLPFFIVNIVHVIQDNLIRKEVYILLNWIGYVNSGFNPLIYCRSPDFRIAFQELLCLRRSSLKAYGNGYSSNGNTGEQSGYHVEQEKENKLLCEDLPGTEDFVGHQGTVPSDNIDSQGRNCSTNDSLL
# B2AR ag CP1: activates human beta-2 adrenergic receptor; Am2.2-beta2AR cells, FAP surface receptor, flow cytometry; stronger effect = lower value; shares compounds with B2AR ag; percent response (surface receptor), % at 10 µM; 1,100 tested, 25% active;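 active means surface receptor percent response at or below 58%, roughly 3 SD from nonfluorescent compounds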
# B2AR FAP counter: fluorescence artifact in beta-2AR agonist FAP counterscreen. shares compounds with B2AR ag. Am2.2 cells, FAP fluorogen flow cytometry; stronger effect = lower value. calls only at 10 µM. 1,100 tested, under 10 active. AID 588765;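 active means percent response below a set limit in fluorescence channel 1 and below 50% in channel 8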
# The depositor's hits bear a star; i = inactive; . = not tested or not shown; + = active, no number. Sampled rows, rich in hits. Any-hit rate of the full collection: about 2.9%.
SMILES,GRK2 aptamer HTS,Exocytosis inh,NadD block,PP1 counter,B2AR ag,B2AR ag CP1,B2AR FAP counter
COc1ccc(CC(=O)Nc2ccc(-c3cn4ccccc4n3)cc2)cc1,0,-1,2,-2,93*,19*,i
COCCCNc1ncnc2c1sc1nc(-c3ccco3)c3c(c12)CC(C)(C)OC3,2,7,-13,-3,99*,20*,i
Cc1cccn2c(CNCC3(c4ccccc4)CCCC3)c(C(=O)N3CCOCC3)nc12,1,11,4,-3,10,.,.
CCN(CC)S(=O)(=O)c1ccc(C(=O)Nc2nnc(-c3ccco3)o2)cc1,0,-7,14,6,-1,.,.
COc1ccc(CCNCC(O)Cn2c3ccccc3c3ccccc32)cc1OC (centres undefined),0,18,-2,1,48*,53*,i
CN1CCN(C(=O)c2ccc3c(Cl)c4c(nc3c2)CCCC4)CC1,9,1,-3,-1,-3,.,.
COC(=O)c1ccc(C2/C(=C(\O)c3ccc4c(c3)OCCO4)C(=O)C(=O)N2c2nnc(C)s2)cc1 (centres undefined),1,-1,6,-1,9,.,.
CCc1cccc(C)c1NC(=O)CN(C)S(=O)(=O)c1ccc(-c2ccc(=O)[nH]n2)s1,0,-1,-1,5,1,.,.
COc1cc(CNCc2cccs2)ccc1OCc1cccs1,2,-1,-6,2,-1,.,.
O=[N+]([O-])c1ccc(CNCc2cc(Cl)ccc2O)cc1,1,5,9,1,1,.,.
CC(=O)Nc1ccc(S(=O)(=O)N(C)c2ccc(OCC(=O)NCCc3ccccc3F)cc2)cc1,.,0,-2,.,-10,.,.
CCc1nc2ccc(C(=O)Nc3cc(-c4ccccc4)ccc3OC)cn2c1N(C)CCC(C)C,.,0,8,.,.,.,.
COc1ccccc1OCC(=O)Nc1oc(-c2ccccc2)c(-c2ccccc2)c1C#N,0,-3,3,9,3,.,.
CCOc1cc(NC(=S)Nc2ccccc2OC)c(OCC)cc1NC(=O)c1ccccc1C,1,2,8,1,0,.,.
Cc1cc(-c2ccccc2)nc(SCC(=O)N2CCCC2)n1,0,1,2,3,-19,115,i
Cc1ccc(Cl)cc1N1CCN(C(=O)Cn2ccc3ccccc3c2=O)CC1,1,4,-7,1,-14,.,.
CC1(C)Cc2c(c(-c3ccco3)nc3sc4c(NCCO)ncnc4c23)CO1,0,-1,-4,-2,100*,16*,i
NC(=S)N=Nc1c(O)n(Cc2ccc(Br)cc2)c2ccccc12,0,4,15,6,-7,.,.
COc1ccc(-c2nc3scc(-c4ccc(OC)c(OC)c4)c3c(=O)o2)cc1,3,-4,-11,2,51*,88,i
CCOC(=O)c1ccc(N2C(=O)c3n[nH]c(-c4ccco4)c3C2c2cccc([N+](=O)[O-])c2)cc1 (centres undefined),6,1,29,11,85*,23*,i
Cn1c2ccccc2c2cc(/C=N/NC(=O)c3cc(O)cc(O)c3)ccc21,11,10,19,3,5,.,.
O=C(CCCCCn1c(=S)[nH]c2ccccc2c1=O)NCc1ccc2c(c1)OCO2,0,0,2,-1,113*,29*,i
CC(C)Oc1ccc(/C=N/NC(N)=S)cc1,4,1,3,-2,-5,92,i
CCCOc1ccc(C2C(C(=O)c3ccc(C)o3)=C(O)C(=O)N2Cc2cccnc2)cc1 (centres undefined),0,.,.,11,.,.,.
CCOCCCn1c(=S)[nH]c2cc(C(=O)NC3CCCC(C)C3C)ccc2c1=O (centres undefined),4,4,5,-2,-1,.,.
CCn1nc(NS(=O)(=O)c2ccc(NC(C)=O)cc2)c2cc3ccccc3nc21,3,5,5,-5,53*,101,i
COc1ccc(Cl)cc1NC(=O)COc1ccc(S(=O)(=O)N2CCOCC2)cc1C,0,3,-9,1,0,75,i
CN(C)c1nc(=NCc2ccco2)ss1,1,76*,3,0,12,111,i
Cc1cccc(C2Nc3cccc4cccc(c34)N2)c1,0,0,16,2,32,.,.
O=[N+]([O-])c1ccc(O)c(-c2cc(C(F)(F)F)nc(-c3ccccc3)n2)c1,0,31,6,-4,48*,81,i
